High-throughput results deposited in PubChem BioAssay by National Center for Advancing Translational Sciences (NCATS).
Compounds with a hit are over-represented: about 8.1% of the library has one in this group of screens.
ClpP mod: qHTS Assay for Activators of ClpP. ATP-dependent Clp protease proteolytic subunit (Bacillus subtilis (strain 168)), P80244. purified B. subtilis ClpP, FRET peptide cleavage, 20 min. Potency, µM (titrated, usually from 57.5 µM), inactives show at the highest dose activity change, negative = active. 340,000 compounds, 1.9% hits; active means well fitted falling curve with a large enough effect; inconclusive means small, poorly fitted or top-dose-only effect; inactive means no such curve, though single readings can be large or run the other way; further: the source files actives as falling curves though it sought activators and does not explain the sign; nearly all actives have a fitted effect of over 65% in size
Target sequence (P80244 whole entry, looked up): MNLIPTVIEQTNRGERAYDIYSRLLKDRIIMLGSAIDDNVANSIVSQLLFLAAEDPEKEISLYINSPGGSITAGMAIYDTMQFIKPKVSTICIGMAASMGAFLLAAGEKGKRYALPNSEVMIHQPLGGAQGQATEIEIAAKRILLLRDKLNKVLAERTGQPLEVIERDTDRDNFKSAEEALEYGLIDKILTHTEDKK
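ClpP 10 microg/mL final, pH 8 Tris/KCl buffer with BSA, glycerol, Tween-20; compound pinned in; FRET-FV substrate; RT 20 min; Ex320/Em430; ΔFRET vs ADEP 5.8 microM, DMSO, no enzyme.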
Gal4-VP16 FLuc: inhibits Gal4-VP16 luciferase reporter, ROR gamma counter-screen; Drosophila S2 Gal4-VP16 UAS-luciferase, luminescence, 20 h; Potency, µM (series often up to 53.6 µM), without a hit: at the top dose activity, negative = inhibition, most hits filed as inhibitors; 310,000 compounds, 3.5% hits; AID 2546;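 further: Gal4-VP16 expression switched on by copper sulfate through the metallothionein promoter; on the % scale 0 is the no-effect control and ±100 the full control effect; nearly all actives have a fitted effect of over 50% in size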
Sfp inh: Sfp phosphopantetheinyl transferase inhibition. Biochemical Sfp PPTase activity, qHTS. Potency, µM, without a hit: largest response in the series, negative = inhibition, most hits filed as inhibitors. 310,000 compounds, 3.5% hits. AID 1490;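 further: the enzyme is Sfp with the accession as filed and its product quenches rhodamine fluorescence; 0% = enzyme reaction without inhibitor and -100% = no enzyme wells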
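With Hepes-Na pH 7.6 buffer containing 10 mM MgCl2, Sfp (15 nM) modified BHQ-2-YbbR (12.5 uM) using rhodamine-CoA (5 uM). Two reads 30 minutes apart at 525/598 nm yielded each well's rate.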
PINK1 expr mod: changes PINK1 expression | PINK1 immunofluorescence, high-content cytometry, 24 h | Potency, µM (titrated, usually from 76.6 µM), without a hit: at the top dose activation (PINK1 increase), most hits filed as activators | AID 624263 | 410,000 compounds, 0.2% hits; active means well fitted activation curve with a large enough effect; inconclusive means small, poorly fitted or top-dose-only effect; cell line not stated here; further: % of control where 0% means no effect; nearly all actives have a fitted effect of over 65% in size
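Compound titrations (5 concentrations, 24 h) on a stable cell line; DMSO and CCCP controls. Endpoint: fixed-cell PINK1 immunofluorescence with mitochondrial, cell and nuclear markers, scanned by microplate cytometer.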
RORg inh: ROR gamma (mouse) transcription inhibition | AID 2551 | P51450 | 310,000 compounds, 5.4% hits | Drosophila S2 Gal4-RORgamma UAS-luciferase reporter, 20 h | Potency, µM (titrated, usually from 53.6 µM), inactives show at the top dose activity change, negative = inhibition, actives largely listed as inhibitors; further: on the % scale 0 is the no-effect control and ±100 the full control effect; nearly all actives have a fitted effect of over 60% in size
Target sequence (P51450 whole entry, looked up, the tested form may be a part): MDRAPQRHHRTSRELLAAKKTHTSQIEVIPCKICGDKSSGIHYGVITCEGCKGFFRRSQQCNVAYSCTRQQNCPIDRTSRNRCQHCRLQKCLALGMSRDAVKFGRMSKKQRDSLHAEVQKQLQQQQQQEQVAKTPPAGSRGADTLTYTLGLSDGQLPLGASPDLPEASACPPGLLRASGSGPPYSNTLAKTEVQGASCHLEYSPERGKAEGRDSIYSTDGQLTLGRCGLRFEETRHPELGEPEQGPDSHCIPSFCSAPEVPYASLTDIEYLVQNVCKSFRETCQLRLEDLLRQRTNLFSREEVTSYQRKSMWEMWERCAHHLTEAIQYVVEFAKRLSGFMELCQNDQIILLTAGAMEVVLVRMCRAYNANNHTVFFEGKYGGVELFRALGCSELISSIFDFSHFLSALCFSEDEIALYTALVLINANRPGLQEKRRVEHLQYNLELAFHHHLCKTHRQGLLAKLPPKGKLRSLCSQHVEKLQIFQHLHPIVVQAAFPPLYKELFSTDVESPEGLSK
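Luminescence from a UAS-regulated Photinus luciferase reporter in stably transfected Drosophila Schneider cells is measured; decreased signal marks ROR gamma inhibition. Fusion expression is induced by 700 uM copper sulfate for 20 hr.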
Epigenetic reg: derepresses silenced GFP reporter in murine cells; murine LDR cells, GFP reporter derepression, 30 h; Potency, µM (doses to about 53.9 µM), for inactives: at the top dose GFP activation, actives largely listed as activators; 280,000 compounds, 0.2% hits; further: % of control where 0% means no effect; nearly all actives have a fitted effect of over 60% in size
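Reporter derepression read as number of fluorescent GFP-positive objects, 20-120 um in size, counted by laser-scanning cytometer. Mouse LDR line with an epigenetically silenced CMV-GFP locus; compound incubation 30 h, 37 C.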
Starred values were filed as active, the others as inactive; ? = inconclusive; . = no result shown; [ ] = dose if it differs, or a comment. Unless noted, the call rests on the fitted dose curve; in most records, active means well fitted curve in the direction sought with a large enough effect; inconclusive means small, poorly fitted or top-dose-only effect, or another doubt; inactive means no such curve, though single readings can be large; an effect the other way counts as inactive or inconclusive. Potency means the concentration at half of the fitted maximal effect.

SMILES	ClpP mod	Gal4-VP16 FLuc	Sfp inh	PINK1 expr mod	RORg inh	Epigenetic reg
CCOC(=O)c1[nH]c2ccc(OCC)cc2c1NC(=O)CN1CCN(c2ccccn2)CC1	17.8µM*	-22.0%	-2.7%	1.6%	?	0.7%
O=C(CSc1nc2ccccc2s1)N1N=C(c2cccs2)CC1c1ccc(F)cc1 (stereo not drawn)	28.2µM*	-24.5%	3.5%	-1.7%	-31.7%	3.3%
c1ccc2c(c1)[nH]c1c(NCC3CCCO3)ncnc12 (stereo not drawn)	28.2µM*	?	-20.3%	0.8%	?	-7.0%
CC(=O)NN1C(=O)c2ccccc2NC1c1ccccc1O (stereo not drawn)	.	?	3.8%	0.2%	11.2µM*	.
COc1cccc(CNC(=O)CCc2c(C)nc3c(c(C)nn3-c3ccc(C)c(C)c3)c2C)c1	?	.	.	-3.0%	.	-0.7%
CCOc1nc(-c2ccc(C)cc2)ccc1-c1noc(-c2ccccc2F)n1	?	.	.	-1.6%	.	1.8%
O=C(CN1C(=O)C2(SCC(=O)N2c2cccc(F)c2)c2ccccc21)NCCc1ccccc1 (stereo not drawn)	2.0%	.	.	-2.3%	.	-0.4%
O=C/C(=C\Nc1ccc(Cl)cn1)c1nc2ccccc2o1	-2.5%	22.4µM*	?	2.6%	14.1µM*	1.6%
COC(=O)c1c(C)oc2ccc(N(C(=O)c3ccncc3)S(=O)(=O)c3ccc(C)cc3C)cc12	-1.0%	4.47µM*	0.2%	12.7%	?	1.0%
O=c1oc2cc(O)ccc2cc1-c1nc2c(s1)CCc1ccccc1-2	20µM*	-21.2%	56.2µM*	1.3%	-5.9%	?
COc1ccc(-c2nc3scc(CCNC(=O)c4cccc(Br)c4)n3n2)cc1	1.8%	.	.	2.6%	.	-0.4%
CCOc1ccc(CNC(=O)CSc2c3c(nc4cc(Cl)ccc24)CCCC3)cc1	3.0%	.	.	6.5%	.	5.8%
COc1cc(NC(=O)CSc2nccc(C)n2)c(C(=O)O)cc1OC	0.2%	1.0%	?	2.4%	30.3%	5.2%
Cc1cccc(NC(=O)CN(C)S(=O)(=O)c2ccc3c(c2)c(=O)n(C)c(=O)n3C)c1C	-1.5%	.	.	-0.5%	.	-0.3%
Cc1cccc(C)c1NC(=O)CCCSc1nc2ccccc2s1	-5.2%	12.0%	9.7%	8.0%	-9.1%	-1.3%
COc1ccc(CCNC(=O)CSc2ccc(-c3ccco3)nn2)cc1	.	-9.9%	-61.0%	0.3%	29.6%	1.5%
Cc1c(-n2c(SCC(=O)O)nnc2-c2ccccc2Cl)c(=O)n(-c2ccccc2)n1C	35.5µM*	-9.8%	12.0%	0.9%	22.2%	-2.4%
CNC(=S)N/N=C/c1c(C)c(C(=O)c2ccc(F)cc2)n2ccccc12	.	7.94µM*	-9.4%	15.6%	5.01µM*	.
CC(=O)c1cccc(NC(=O)NCCc2ccc(Cl)cc2)c1	-4.4%	1.2%	12.5%	0.1%	31.0%	.
O=C(O)c1cccc(-n2cccc2/C=C2/NC(=O)N(Cc3ccccc3F)C2=O)c1	.	-14.6%	50.1µM*	1.0%	0.4%	3.5%
C=CCNC(=S)N/N=C/c1cn(-c2ccccc2)nc1-c1ccc(OC)cc1	-22.6%	1.26µM*	21.1%	7.7%	0.708µM*	2.1%
COc1ccc(C(=O)NN2C(=O)C3C4C=CC(O4)C3C2=O)cc1 (stereo not drawn)	-1.4%	?	22.4µM*	-0.7%	?	-1.2%
C=C1CCN(C(CC(C)C)C(=O)Nc2nc3ccc(Cl)cc3s2)S(=O)(=O)c2ccccc21 (stereo not drawn)	.	-2.5%	3.8%	.	-13.5%	.
Cc1cc2cc(CN(Cc3ccco3)S(=O)(=O)c3c(C)ccc4nsnc34)c(=O)[nH]c2cc1C	-7.2%	-2.0%	50.1µM*	-33.8%[38.3 µM]	34.2%	5.8%
CC(=O)Nc1ccc(N/C=C/C(=O)C(C)(C)C)cc1	-3.4%	11.4%	9.3%	-3.5%[38.3 µM]	-1.2%	1.1%
SMILES	ClpP mod	Gal4-VP16 FLuc	Sfp inh	PINK1 expr mod	RORg inh	Epigenetic reg
COc1cccc(-n2c(-c3ccc4[nH]c(C)c(C)c4c3)n[nH]c2=S)c1	.	5.2%	?	1.0%	?	-4.5%
O=C(c1cc(COc2ccc3ncccc3c2)on1)N1CCCCCC1	-4.4%	?	12.8%	-0.2%	?	0.0%
CN1/C(=C/C(=S)NC(=O)C2(C)CC2(Cl)Cl)C(C)(C)c2ccccc21 (stereo not drawn)	.	?	11.2%	3.1%	4.47µM*	1.1%
Cc1cccc(NC(=S)NCCc2ccc3c(c2)OCCO3)c1C	3.4%	?	5.1%	-0.4%	3.98µM*	-0.1%
CCOc1ccc(Cn2c(-c3ccc(OCC)c(OC)c3)nc3ccccc32)cc1OC	-9.8%	.	.	-1.2%	.	1.1%
O=C(NCCNC(=O)c1cccs1)c1ccco1	0.8%	2.6%	-2.7%	-0.8%	5.9%	-0.3%
CCN1CCCc2cc(CN(CCN3CCOCC3)C(=S)Nc3cccc(Cl)c3)ccc21	.	-2.4%[10 µM]	13.9%	-0.7%	7.08µM*	1.1%
CCOC(=O)c1c(-c2ccccc2)cn2ccccc12	?	-5.6%	-13.2%	4.4%	35.9%	-1.9%
C=CCNC(=S)NCc1ccc(CNC(=S)NCC=C)cc1	-6.0%	-2.7%	27.6%	-1.1%	13.0%	-0.4%
Cc1nc2ccc(Br)cn2c1C(=O)N/N=C\c1ccccc1Cl	-0.3%	?	26.8%	3.1%	7.08µM*	.
O=C1CCC(C(=O)OC(C(=O)c2c[nH]c3ccccc23)c2ccccc2)=NN1 (stereo not drawn)	-0.9%	7.08µM*	5.1%	-1.4%	33.1%[10 µM]	-1.1%
COc1ccc(-c2cc(C)no2)cc1S(=O)(=O)N1CCN(c2ccc(C(C)=O)cc2)CC1	-5.3%	.	.	1.8%	.	-4.3%
CNC(=S)N(CCO)Cc1cc2cc3c(cc2[nH]c1=O)OCCO3	4.0%	7.1%	-11.6%	3.1%	0.2%	.
COc1ccccc1-c1coc2cc(O)ccc2c1=O	.	-2.1%	3.7%	-0.1%	?	0.3%
COc1cccc(N2CC(C(=O)N3CCC4(CC3)CC(=O)c3ccccc3O4)CC2=O)c1 (stereo not drawn)	28.2µM*	.	.	2.1%	.	.
O=c1sc(/C=N/Nc2ccccc2)c(Cl)n1Cc1ccccc1	.	?	50.1µM*	12.3%	?	0.0%
Cc1cc(C)n2cc(CSc3nnc(SCc4cn5c(C)cc(C)nc5n4)s3)nc2n1	.	6.3%	15.3%	.	1.2%	-5.0%
Cc1occc1C(=O)N/N=C/C=C/c1ccc(N(C)C)cc1	-0.5%	3.16µM*	1.5%	1.2%	2.82µM*	.
CCOC(=O)c1csc(N/N=C2\CCCc3ccccc32)n1	0.2%	-26.6%	79.4µM*	4.8%	?	.
